Cycloheximide cs: affects cycloheximide protein synthesis inhibition readout, counter-screen; max response, %; 300,000 compounds, 12% hits; cell reporter, cycloheximide protein synthesis inhibition counterscreen; AID 2314; in the data active means max response mostly above about 13%, no sharp cut-off; inactive means mostly below about 14%; further: read at 38.3 µM for the half of the compounds with a filed dose; 0% is about no effect
NS1 inh: inhibitors of influenza NS1 protein function | AID 2326 | 270,000 compounds, 0.4% hits | Potency, µM (series often up to 46.1 µM), for the others: top-dose activity, positive = more growth; calls by dose curve; further: potency means the concentration at half of the fitted maximal effect; actives are rising curves; nearly all actives have a fitted effect of over 50% in size
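Growth recovery, yeast-based: influenza A NS1 expressed in S. cerevisiae causes slow growth, and suppressors are detected by OD600. The parent strain without NS1 is used as positive control.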
Pf growth 48h: P. falciparum growth inhibition at 48 hours (one generation). 310,000 compounds, 5.9% hits. AID 504832. P. falciparum luciferase growth in erythrocytes, 48 h. Potency, µM (series often up to 28.7 µM), without a hit: at the highest dose activity change, negative = inhibition, most hits filed as inhibitors; further: potency means the concentration at half of the fitted maximal effect; on the % scale 0 is the no-effect control and ±100 the full control effect
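Parasite viability was followed by luminescence of a genomically integrated firefly luciferase. Cultures held 0.1% parasitemia at 2% hematocrit (final), incubated under 5% CO2 at 37 C.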
Shiga toxin inh: inhibitors of Shiga toxin in Vero cells; Vero cells, Shiga toxin protein synthesis inhibition reporter; inhibition, % at 38.7 µM; 290,000 compounds, 9.2% hits; AID 2315; in the data active means inhibition mostly above about 28%, no sharp cut-off; inactive means mostly below about 43%; further: 0% is about no effect
Pf growth 96h: P. falciparum growth inhibition at 96 hours. P. falciparum luciferase reporter growth, 96 h. Potency, µM (titrated, usually from 28.7 µM), for the others: at the top dose activity change, negative = inhibition, actives largely listed as inhibitors. 320,000 compounds, 6.9% hits; further: potency means the concentration at half of the fitted maximal effect; on the % scale 0 is the no-effect control and ±100 the full control effect
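Luminescence readout: decreased luciferase signal marks inhibited growth of reporter-expressing P. falciparum in infected red cells (2% hematocrit, 0.05% parasitemia final), exposed to compound two generations (96 h, 37 C, 5% CO2).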
An asterisk follows results filed as active; i = inactive; ? = inconclusive; . = not tested or not shown; ! = a repeat was not active; [ ] = remark or other dose. The list is not random: actives were taken first. Their share in the collection is about 21%. Unless noted, the call rests on the fitted dose curve; in most records, active means well fitted inhibition curve with a large enough effect; inconclusive means small, poorly fitted or top-dose-only effect, or another doubt; inactive means no such curve, though single readings can be large or run the other way.

SMILES	Cycloheximide cs	NS1 inh	Pf growth 48h	Shiga toxin inh	Pf growth 96h
Cc1nnc(SCC(=O)c2ccc(S(=O)(=O)N3CCOCC3)cc2)n1-c1ccccc1	-1.6	8.5%	?	-11.0	7.1%
CCn1c(/C=C/c2c(C)n(CC)c3ccccc23)nc2ccccc2c1=O	12.4	5.1%	3.1%	13.4	42.1%
COc1ccc(NC(=S)NC(=O)Cc2ccccc2)cc1	24.8*	-13.0%	-17.5%	.	3.3%
O=C(NC(=S)Nc1ccc(-c2ccc(CO)o2)cc1)c1cccs1	46.1*	.	143.7%	66.7*	19.2%
CC(CO)Nc1nc(SCc2ccccc2)nc2sc3c(c12)CCC3 (centres undefined)	12.8	5.6%	?	-2.0	7.38µM*
CCOc1ccc(N2C(=O)CC(=O)NC2=O)cc1	-2.2	20.8%	-4.8%	.	10.4µM*
O=C(CCn1nc(-c2ccc(Cl)cc2)ccc1=O)NCc1cccnc1	21.3	-2.8%	1.17µM*	-13.2	4.1%
O=C(COC(=O)c1ccc(S(=O)(=O)N2CCOCC2)cc1)NCc1cccs1	-3.9	.	13.3%	-7.5	-14.5%
COc1ccc(N(C(=O)CNC(=O)c2cccs2)C(C(=O)NC2CCCC2)c2cccnc2)cc1 (centres undefined)	7.5	-2.5%	-4.8%	-11.3	?
Nc1ccc(O)c(-c2nc3ccccc3s2)c1	47.4*	-49.8%	?	44.9*	?
COc1cc2c(cc1OC)[C@@H]1O[C@](CCCCN3C(=O)c4ccccc4C3=O)(C2)Oc2cc(C)n(-c3ccccc3)c(=O)c21	2.0	23.7%	1.07µM*	i	?
COc1cc(/C=C2\SC(N3CCC(C)CC3)=NC2=O)ccc1O	42.0*	-9.9%	?	15.3	-16.5%
Cc1cc(N/N=C/c2ccco2)c2ccccc2n1	7.5	-10.2%	19.1%	60.7	21.9%
COc1ccc(-c2nc(-c3cccnc3)no2)cc1OC	39.1*	-7.5%	64.0%	46.9*	52.9%
Cc1cccc[n+]1CC(=O)/C=C1\N(C)c2ccccc2C1(C)C	3.2	1.2%	2.94µM*	6.9	2.94µM*
Fc1ccc(-c2cc(-c3cccs3)cc(-c3ccccc3)n2)cc1	-2.2	5.6%	?	23.7	?
CC(C)COCC(CN(Cc1ccccc1)c1ccccc1)N1CCCC1 (centres undefined)	-11.1	-9.0%	10.7µM*	-7.6	?
Cc1cc(C)nc(N2CCCC(C(=O)Nc3nnc(C(C)C)s3)C2)n1 (centres undefined)	-2.4	1.4%	-3.8%	9.9	?
CCC[N+]12CCC(CC1)C(=C(c1ccccc1)c1ccccc1)C2	1.0	-6.7%	1.31µM*	-9.8	?
O=C(COC(=O)CCNS(=O)(=O)c1ccc(Cl)cc1)NCc1ccco1	-1.7	0.6%	12.2%	-5.8	2.08µM*
COC(=O)c1sc(SC)c(-c2ccon2)c1C	5.9	-4.3%	25.0%	-3.9	30.4%
O=C(/C=C/c1ccc(Cl)cc1)N1CCN(c2ccc(Cl)cc2[N+](=O)[O-])CC1	4.2	-56.8%	7.2%	7.6	?
Cc1ccc(SCC(=O)N=C2NC(=O)CS2)cc1	10.2	.	13.0%	21.3	?
CCOc1nc(NC(C)C)nc(N2CC3CC(C2)c2cccc(=O)n2C3)n1 (centres undefined)	11.2	.	6.5%	27.4	38.8%
CC1CCN(CC(=O)c2ccc3c(c2)OCCO3)CC1	8.5	.	297.8%	20.9	284.5%
SMILES	Cycloheximide cs	NS1 inh	Pf growth 48h	Shiga toxin inh	Pf growth 96h
O=C(/C=C1\SC(=O)N(CC(=O)Nc2ccc(Cl)cc2)C1=O)Nc1ccc(F)cc1	0.2	3.1%	12.8%	-1.3	0.0%
CN(C)C(=O)Oc1ccc(OCc2n(C)c3ccccc3[n+]2C)cc1	-1.6	8.1%	?	-3.1	2.33µM*
O=C(Nc1nc2cc3c(cc2s1)OCCO3)c1cccc(N2C(=O)CCC2=O)c1	20.6*	2.5%	72.3%	35.7*	97.7%
CCN(CC)S(=O)(=O)c1cccc(C(=O)Nc2nc3cc4c(cc3s2)OCCO4)c1	8.8	10.7%	.	19.4	16.7%
Oc1ccc(/C=C/c2nc(-c3ccccc3O)n(-c3ccccc3)n2)cc1	0.2	-0.1%	?	-33.6	52.5%
O=C(NCC(c1cccnc1)N1CCN(c2ccccc2)CC1)OCc1ccccc1 (centres undefined)	5.2	-34.3%	7.38µM*	-1.4	18.5%
COc1ccccc1C(CC(=O)Nc1ccccc1C)c1ccc(OC(C)C)cc1 (centres undefined)	5.6	-3.0%	14.7µM*	-8.5	?
CCCCP(=O)(CCCC)Cc1ccccc1O	-2.3	-6.1%	14.7µM*	-10.3	?
COc1ccc(N(CC(=O)Nc2ccc3c(c2)OCO3)S(=O)(=O)c2ccc(F)cc2)cc1	9.6	11.4%	0.0%	11.4	-14.9%
COc1cccc(C2=Nn3c(nnc3-c3cccc(OC)c3OC)SC2)c1	0.8	.	.	-4.0	.
NS(=O)(=O)c1ccc(CCNC(=O)CCC(=O)c2cccs2)cc1	.	.	-8.4%	.	?
O=C(CSc1ncccn1)NCc1ccc2c(c1)OCO2	31.2	-2.1%	33.8%	24.7*	?
COc1cccc(-c2noc(-c3cccs3)n2)c1	39.0*	-1.7%	328.0%	53.6*	.
O=[N+]([O-])c1ccc(NC(=S)NCc2ccncc2)cc1	-5.6	.	7.9%	22.1	?
O=C(Nc1nc2ccccc2s1)c1cccc(N2C(=O)CCC2=O)c1	-3.7	7.6%	6.2%	-18.5	-14.9%
O=C(Nc1ccc2c(c1)OCCO2)C1CCCN(S(=O)(=O)Cc2ccccc2)C1 (centres undefined)	55.8*	-4.7%	.	71.9*	0.0%
Cc1cc(C(F)(F)F)n(-c2nc(C(=O)Nc3cccnc3)cs2)n1	-1.0	-0.3%	-3.0%	-7.5	30.2%[5.75 µM]
COc1ccc(C2CC(O)(c3ccccc3)Oc3cc(C)c(Cl)c(C)c32)cc1 (centres undefined)	-3.3	.	.	-2.9	.
Cc1ccc(NC(=S)Nc2ccc(S(=O)(=O)N3CCOCC3)cc2)cc1S(=O)(=O)N1CCOCC1	-2.7	.	1.2%	-1.6	-19.0%
COc1ccc(CN2C(=O)C(O)(CC(=O)c3ccc4c(c3)OCO4)c3ccccc32)cc1OC (centres undefined)	-1.8	-0.7%	.	-12.0	5.86µM*
Cc1ccc(S(=O)(=O)Nc2ccccc2-c2ccccc2)cc1	-5.3	-19.1%	-6.2%	-7.9	11.7µM*
COC(=O)c1c(NC(=O)CSc2nnc(Cn3nnc4ccccc43)n2C)sc(C)c1C	1.0	-15.4%	-23.3%	48.7	7.38µM*
COc1cccc(CNc2ncnc3ccc(-c4c(C)noc4C)cc23)c1	-5.9	.	4.15µM*	-4.3	5.86µM*
Cc1ccc(OCC(=O)N2CCN(c3nnc(-c4ccc(C)cc4)c4ccccc34)CC2)cc1	0.8	-114.5%	.	-11.3	2.94µM*
COc1cccc(N2CCN(C(=O)CCc3nnc4ccc(N5CCOCC5)nn34)CC2)c1	-1.9	21.8%	-3.3%	-6.4	11.7µM*

High-throughput results from PubChem.
